Screens deposited in PubChem BioAssay by National Center for Advancing Translational Sciences (NCATS).
aSyn rescue = rescues yeast growth from alpha-synuclein toxicity; Yeast expressing alpha-synuclein, growth rescue, BacTiter-Glo, 24 h; Potency, µM (titrated, usually from 46.1 µM), for inactives: at the highest dose growth rescue (activation), hits mostly activators; hit rate 0.14% among 370,000; AID 652106; also: potency is read from the fitted curve at half-maximal effect; % of control where 0% means no effect; nearly all actives have a fitted effect of over 65% in size
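Readout is rescue of growth in alpha-synuclein-expressing yeast, so inhibitors of toxicity appear as activators. Growth after 24 hr at 30 deg C in galactose medium is quantified by luminescence.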
TDP-43 yeast inh = rescues yeast growth from TDP-43 toxicity | TDP-43 expressing yeast growth rescue, BacTiter-Glo, 24 h | hit rate 1.8% among 410,000 | Potency, µM (top dose mostly 46.1 µM), without a hit: top-dose growth rescue (activation), actives largely listed as activators; also: potency is read from the fitted curve at half-maximal effect; % of control where 0% means no effect; nearly all actives have a fitted effect of over 50% in size
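Readout is BacTiter-Glo luminescence of cell growth, so inhibitors register as activators. TDP-43-expressing yeast at OD600=0.02 in galactose medium, after raffinose pregrowth to mid-log, were incubated with compound for 24 hr at 30 deg C.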
Abeta yeast res = compounds reversing amyloid beta toxicity in yeast | yeast expressing A-beta42, growth rescue, OD600, 48 h; response scale: 0% DMSO, 100% iron-clioquinol control | AID 1347071 | Potency, µM (top dose mostly 46.1 µM), hits mostly activators | hit rate 0.063% among 410,000; also: potency is read from the fitted curve at half-maximal effect; nearly all actives have a fitted effect of over 55% in size
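Growth rescue measured by 600 nm absorbance after 48 h yeast culture at 30 C with compound. Values normalized between DMSO and an equimolar ferric chloride plus clioquinol control.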
FUS suppressor = suppressors of FUS proteinopathy in yeast. AID 1347120. S. cerevisiae FUS-expressing, growth rescue, OD600, 24 h. hit rate 0.24% among 390,000. Potency, µM (top dose mostly 76.6 µM), actives largely listed as activators;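 also: potency is read from the fitted curve at half-maximal effect; plate controls were DMSO vehicle for no effect and reference control for full effect; nearly all actives have a fitted effect of over 55% in size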
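S. cerevisiae expressing FUS from galactose induction served as the toxicity model. Growth after 24hr at 30C, read as absorbance at 600 nm, indicates suppression of toxicity; compounds dosed at several concentrations.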
Akt phos inh = blocks phosphorylation of Akt; AID 651550; Neuro2A IGF-stimulated pAkt S473 HTRF, 20 min; stronger effect = lower value; hit rate 0.32% among 360,000; activity change, % for hits at 50 µM; in the data active = activity change below about -80%; inconclusive = mostly about -51% to -80%; also: % is scaled to controls: 0 for no effect and ±100 for the full control effect
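Single-point screen (50 µM final compound) in Neuro2A cells stimulated 20 min with 6 nM IGF at 37 deg C. After lysis, Ser473-phosphorylated Akt read by HTRF (ex 330 nm, em 615/665 nm) as the 665/615 ratio.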
* hit, by the source's call; i = inactive; ? = inconclusive; nt = not tested or not shown; ! = not confirmed by another sample; [ ] = another dose, or the depositor's remark. Compounds with a hit are over-represented: about 2.3% of the library has one in this group of screens. Unless noted, calls follow the shape of the dose curve; as a rule, active = well fitted curve in the direction sought with a large enough effect; inconclusive = small, poorly fitted or top-dose-only effect, or another doubt; inactive = no such curve, though single readings can be large; an effect the other way counts as inactive or inconclusive.

SMILES	aSyn rescue	TDP-43 yeast inh	Abeta yeast res	FUS suppressor	Akt phos inh
NC(=S)N=Nc1c(O)n(Cc2ccccc2)c2ccccc12	-7%	-16%	i	i	i
Cc1cn(C2OC(COC(=O)c3ccccc3)C(OC(=O)c3ccccc3)C2OC(=O)c2ccccc2)c(=O)[nH]c1=O (centres undefined)	23%	-16%	i	25µM*	i
O=C(NCc1ccccc1)C1Cc2c(-c3ccc(Cl)cc3)ccnc2O1 (centres undefined)	?	20µM*	i	i	i
COc1ccc(NC(=O)c2cc3c(=O)n(Cc4cccnc4)ccc3nc2C)c(OC)c1	nt	5%	i	i	nt
Cc1nn(-c2ccccc2)c(N2CCCC2)c1/C=N/NC(=O)c1ccccc1O	-7%	5%	i	i	i
O=S(=O)(NCc1nc2cccnc2n1Cc1ccccc1Cl)c1ccc(F)c(Cl)c1	nt	0%	i	i	nt
COc1ccc(-n2ncc(C(=O)NCc3ccc4c(c3)OCO4)c2C2CCN(C(=O)OC(C)(C)C)CC2)cc1	nt	30%	i	32µM*	nt
O=C(OCC(=O)N1CCc2ccccc21)c1c2c(nc3ccccc13)CCCCC2	-20%	22µM*	i	nt	i
CCc1ccc(OCC(=O)NNC(=O)c2cnccn2)c(Br)c1	?	25µM*	25µM*	i	i
Cc1cc(SCC(=O)N/N=C/c2ccc(O)c(O)c2O)c(C)cc1Br	16µM*	5%	i	nt	i
Clc1cccc(Cc2c(-c3cccc(Br)c3)nc3ccc(Cl)cn23)c1	-15%	?	i	i	i
O=C(OCC(=O)c1cccc2ccccc12)c1ccc(CO)cc1	16%	14µM*	i	i	i
O=C(COc1ccc(Cl)cc1Cl)NNC(=S)NC(=O)c1ccco1	10µM*	18µM*	?	i	i
CC(C)CC(NS(=O)(=O)c1ccccc1)C(=O)O (centres undefined)	8%	0%	i	i	i
O=C(Nc1cccc([N+](=O)[O-])c1)N1CCCc2ccccc21	-5%	11µM*	i	i	i
CC(=O)Nc1ccc(C(=O)N2CCCCC2c2cc(C(=O)Nc3cccc4c3CCCC4)no2)cc1 (centres undefined)	16%	?	i	?	i
CN1C[C@@H]2[C@@H]3C(=O)N(Cc4ccccc4)C(=O)[C@@H]3[C@](Cc3ccccc3)(C1=O)N2C(=O)c1ccc(Cl)c(Cl)c1	2%	-3%	i	14µM*	i
Clc1ccc(-c2nc3ccc(Cl)cn3c2Cc2ccccc2)cc1	25%	20µM*	i	i	i
O=C(Nc1nc(-c2ccccc2)cs1)C1COc2ccccc2O1 (centres undefined)	-12%	11µM*	i	i	i
O=c1nccc(NCc2ccco2)[nH]1	8%	-7%	i	i	-108%*
CCN(CC)CCNC(=O)c1ccc2c(c1)NC(=O)C(CS(=O)(=O)Cc1ccc(F)cc1Cl)N2 (centres undefined)	nt	3%	i	?	nt
O=C(COc1ccc(Cl)cc1Cl)NNC(=S)NCc1ccco1	7%	15%	?	i	i
COc1ccc(Nc2nc(N)nc(CSC(=S)N3CCCCC3)n2)cc1	2%	20%	i	i	i
COc1ccc(NC(=O)c2cc(-c3cc(F)ccc3OC)n[nH]2)c(OC)c1	-17%	20µM*	i	i	i
COc1ccc2c(c1)CC/C(=C/c1ccco1)C2=O	-7%	14µM*	i	i	i
SMILES	aSyn rescue	TDP-43 yeast inh	Abeta yeast res	FUS suppressor	Akt phos inh
O=C(N/N=C/c1cc2c3c(c1O)CCCN3CCC2)c1ccccc1O	22µM*	-35%	i	i	i
COc1ccccc1N1CCN(C(=O)COc2ccc(Cl)cc2Br)CC1	28µM*	14µM*	i	i	i
C=CCn1c(N)c(C(=O)Nc2cccc(C)c2)c2nc3ccccc3nc21	8%	25µM*	i	i	i
CCOC(=O)c1ccc(N=Cc2nc(-c3ccccc3)oc2OC(C)=O)cc1	20%	16µM*	i	i	i
Cc1cc(C)c(C(CC(=O)c2cccs2)C(C#N)C#N)c(C)c1 (centres undefined)	1%	13µM*	i	i	i
COc1cc(C(=O)NC(c2ccccc2Cl)c2cc(Cl)c3cccnc3c2O)cc(OC)c1OC (centres undefined)	nt	11%	i	i	nt
O=C(Nc1ccc(F)cc1F)Nc1csc2ccccc12	-23%	11µM*	i	i	i
CCOC(=O)Cn1c2ccccc2c2nc(C)sc21	-1%	11%	i	i	i
COc1ccc(-c2ccc(C(=O)Nc3ccccc3)c3occc23)c(C)c1	-12%	0%	i	i	i
COc1ccc(/C=C2\NC(=S)N(CC3CCCO3)C2=O)c(OC)c1 (centres undefined)	3%	?	i	i	i
Cc1ccc(Cc2c(-c3ccc(Cl)cc3)nc3ccc(Cl)cn23)cc1	6%	35µM*	i	i	i
Cc1cccc(N=Nc2c(C)nn(-c3ccccc3)c2N)c1C	-20%	20µM*	i	nt	i
CC(=O)C1=CCC(c2ccc(Cl)cc2)N(S(=O)(=O)c2ccc(C)cc2)C1 (centres undefined)	?	35µM*!	i	?	i
Cc1ccc2c(CNCc3cccc(Cl)c3)c(C(=O)O)n(Cc3ccc(F)cc3Cl)c2c1	nt	11%	i	i	nt
COc1cccc(N2CCN(C(=O)c3cc4c(=O)n(Cc5cccs5)ccc4nc3C)CC2)c1	nt	13%	i	i	nt
CCC(=O)Oc1c(Sc2ccc(Cl)cc2)c(C)nn1-c1ccccc1	nt	-94%	i	i	nt
CCc1ccccc1NC(=O)CSCc1cnn(-c2ccccc2)c1-n1cccc1	nt	10%	i	i	nt
COc1cc2cc(CCCOC(=O)c3ccc(Br)cc3)oc(=O)c2cc1OC	-5%	13%	i	i	i
CC1CCN(c2ncnc3c2cnn3-c2ccc(F)cc2)CC1	nt	?	i	i	nt
N/C(=N\OC(=O)c1cc([N+](=O)[O-])ccc1Cl)c1cccnc1	-3%	13µM*	i	i	i
CC1CCC(Nc2ncnc3onc(-c4ccc(Cl)cc4)c23)CC1 (centres undefined)	-1%	20µM*	i	i	nt
Cc1ccc(-c2cc(-c3nnc(SCC(=O)N(C)CCC#N)n3N)c3ccccc3n2)cc1	1%	2%	i	i	-115%*
Cn1ncc(SCc2ccccc2)c(Cl)c1=O	11%	20µM*	i	i	i
COc1cccc(CNC(=O)C2CCCCN2S(=O)(=O)c2ccc(F)cc2)c1 (centres undefined)	nt	16%	i	i	nt
CCOc1ccc(NS(=O)(=O)c2cnc(Cl)c(Cl)c2)cc1	8%	-61%	i	nt	i
C=CCNC(=O)C1CCN(c2c([N+](=O)[O-])cc(C(F)(F)F)cc2[N+](=O)[O-])CC1	-5%	1%	i[9.22 µM]	i	i
